Sampled rows, rich in hits. Any-hit rate of the full collection: about 3.5%.
GPR151 ag: activates the human receptor GPR151; PathHunter beta-arrestin GPR151 cells, luminescence; activation, % at 11.2 µM; 650,000 compounds, 1% hits; in the data active = activation above about 4.9%;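 also: 0% = median of compound wells and 100% = cells with positive control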
FBW7 activator: activators of human E3 ligase FBW7 | Q969H0 | AlphaScreen FBW7–phospho-cyclin E peptide binding, activator screen | normalized activity (activation), % at 26.1 µM | 650,000 compounds, 0.13% hits; in the data active = normalized activity above about 1.9%;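 also: purified mutant Fbw7 with reduced substrate affinity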
TEAD-YAP inh: TEAD-YAP interaction inhibition. HEK-TIYL cells, TEAD-Gal4/YAP UAS-luciferase luminescence. inhibition, % at 9.12 µM. 640,000 compounds, 1.4% hits; in the data active = inhibition above about 32%;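 also: 0% = median of test compound wells and 100% = reference inhibitor wells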
MITF primary: blocks human microphthalmia-associated transcription factor; 650,000 compounds, 0.91% hits; AlphaScreen MITF homodimerization, bead proximity signal; AID 1259374; O75030; inhibition, % at 2.6 µM; in the data active = inhibition above about 50%;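 also: 0% = vehicle wells with protein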
GPR151 confirm: confirmation of human GPR151 activators | shares compounds with GPR151 ag | GPR151 PathHunter beta-arrestin cells, luminescence, 90 min; % of EA-reagent control over plate median | activation, % at 11.2 µM | 6,700 tested, under 10 active | AID 1508609;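 active = mean percent activation across replicates above the confirmation screen cutoff of 4.91%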
GPR119 ag: activates human GPR119 in a GPR151 counter-screen. 6,700 compounds, 0.3% hits. activation, % at 11.2 µM. shares compounds with GPR151 ag. GPR119 PathHunter beta-arrestin cells, luminescence, 90 min; 0 = compound-well median, 100 = enzyme-acceptor control;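 active = mean percent activation in the counterscreen above 29.09%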;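 also: counterscreen on off-target GPR119 to flag nonselective hits from the GPR151 activator screen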
Active calls of the source: *; · = no result shown.

SMILES	GPR151 ag	FBW7 activator	TEAD-YAP inh	MITF primary	GPR151 confirm	GPR119 ag
O=[N+]([O-])c1ccccc1S(=O)(=O)c1ccccc1[N+](=O)[O-]	5.5*	1	10	16	0	-1
c1ccc(CC2CCN(Cc3ccccn3)CC2)cc1	3	0	2	24	·	·
CN1CCC(N(C(=O)c2ccc(C(F)(F)F)cc2)C2CCN(C)CC2)CC1	6.2*	0	-7	-4	-1	-12
COCCNc1nccn2c(-c3cccc(OC(F)(F)F)c3)cnc12	0	1	2	-3	·	·
CCC(NC(=O)Cn1nnnc1CN1CCC(C)CC1)c1ccc(F)cc1 (centres undefined)	5.6*	0	1	1	0	-2
COc1ccc(-n2c(C)c(C(C)=O)c3cc(OC(=O)COc4ccccc4)ccc32)cc1	0	0	25	-7	·	·
COc1ccc(NC(=O)n2cc(C)cn2)cc1OC	5.2*	0	-1	16	0	-10
CCn1c(SCC(=O)N2c3ccccc3CC2C)nnc1-c1ccc2c(c1)OCO2 (centres undefined)	-1	0	23	8	·	·
O=C(Nc1ccccc1F)c1c(O)c2cccc3c2n(c1=O)CC3	1	0	-13	-7	·	·
CC(=O)NS(=O)(=O)c1ccc(NC(=O)COc2ccc(Br)cc2)cc1	5.8*	0	6	7	-1	-12
CC(C)(C)NC(=O)CN(Cc1cccnc1)C(=O)c1csnn1	0	0	6	5	·	·
c1coc(CNc2nc3ccccc3n2CCN2CCOCC2)c1	9.8*	0	-19	-11	0	19
C=CCn1c(SCC(=O)Nc2ccccc2F)nc2sc3c(c2c1=O)CCC(C)C3 (centres undefined)	8.7*	0	7	2	0	-9
Cc1cc2n(n1)C(c1cccc(O)c1)Nc1ccccc1-2 (centres undefined)	7.9*	0	7	11	0	3
COc1ccc(NC(=O)C(C)NS(=O)(=O)c2ccc(C)cc2)cc1OC (centres undefined)	13*	0	1	21	0	5
C=CCN1C(=O)/C(=C/c2ccc(Cl)cc2)C(=O)NC1=S	16*	0	0	5	-1	-12
O=C(NC1CCCC1)c1nnn(-c2ccccc2)c1CSc1ncccn1	0	0	-13	-6	·	·
COc1ccccc1N1CCN(c2ncc(C(=O)N3CCN(c4ccccn4)CC3)c3ccccc23)CC1	-1	1	1	13	·	·
COc1ccc(S(=O)(=O)NCCCCCC(=O)O)cc1C(=O)O	8.8*	0	0	10	1	-3
CC1CCN(C2=NC(=O)/C(=C/c3ccccc3O)S2)CC1	-2	0	11	-22	·	·
c1cc(Nc2ccc3c(c2)OCO3)nc(Nc2ccc(N3CCOCC3)cc2)n1	5.1*	0	71*	2	1	27
CCCOc1ccc2ccccc2c1/C=N/n1cnnc1	1	0	5	-1	·	·
N#CC1=CN(Cc2ccccc2)C=C(/C=N/Nc2ccc([N+](=O)[O-])cc2[N+](=O)[O-])C1	0	0	3	1	·	·
O=C(O)C1CCCN1S(=O)(=O)c1cccc([N+](=O)[O-])c1 (centres undefined)	0	0	0	-2	·	·
CS(=O)(=O)N1CCN(C(=S)NCc2ccc(F)cc2)CC1	-1	0	4	6	·	·
SMILES	GPR151 ag	FBW7 activator	TEAD-YAP inh	MITF primary	GPR151 confirm	GPR119 ag
O=C(CC(NCc1ccco1)C(=O)O)Nc1ccc(Oc2ccccc2)cc1 (centres undefined)	1	0	-2	6	·	·
COc1ccccc1N1CCN(C(=O)c2cnc(N3CCN(c4ncccn4)CC3)c3ccccc23)CC1	5.3*	0	24	6	2	14
COc1ccc(COC(=O)C2=C(C)NC3=C(C(=O)CC(C)(C)C3)C2c2ccc(-c3ccccc3)cc2)cc1 (centres undefined)	-1	0	15	5	·	·
CCC1CCc2c(sc3nc(SCC(=O)Nc4c(C)cccc4C)n(-c4ccccc4)c(=O)c23)C1 (centres undefined)	8.1*	0	1	27	0	-4
Cc1ccc(S(=O)(=O)Nc2ccc(NC(=O)/C=C/c3ccc4c(c3)OCO4)cc2)cc1	7.6*	0	7	17	1	-8
Cc1cccc(OCCCCNCCO)c1C	-1	0	13	-8	·	·
Clc1ccc(Cn2ncc3c(NCCN4CCOCC4)ncnc32)cc1	6.7*	0	-4	11	0	2
CN(Cc1ccccc1)S(=O)(=O)c1ccc(NS(C)(=O)=O)cc1	5.7*	0	2	10	-1	-11
CC1(C)CC(=O)C2=C(C1)N(c1ccc(Cl)cc1)C(N)=C(C#N)C2c1ccc2c(c1)OCO2 (centres undefined)	14*	0	-6	-7	0	-3
O=S1(=O)N=C(N(CCO)/N=C/c2cccc(O)c2O)c2ccccc21	5.9*	0	-6	1	0	-6
COC(=O)c1ccc(NC(=O)Cn2cnc3c(cnn3-c3cccc(C)c3C)c2=O)cc1	8.8*	0	9	0	1	9
Cc1nn(Cc2ccc(C(=O)NC3CCCC3)o2)c(C)c1[N+](=O)[O-]	5.5*	0	6	0	-1	-15
CCn1c(COc2cccc(C)c2)nnc1SCC(=O)Nc1cccc(C(=O)O)c1	6.3*	0	0	4	0	3
CCOCCOC(=O)c1ccc(NC(=O)COc2ccccc2)cc1	5.0*	0	9	-6	-1	-12
CC(=O)Nc1ccc(NC(=O)COc2ccc(Br)cc2C)cc1	8.7*	0	-23	11	0	-4
CCc1ccc(N2C(=O)NC(=O)/C(=C\c3cc(C)n(-c4cccnc4)c3C)C2=O)cc1	-2	0	5	-17	·	·
COc1ccc(-c2noc(CN(C)CCOc3ccccc3)n2)c(OC)c1OC	0	0	-11	3	·	·
CC1CCCN(C(=O)NC2(C(F)(F)F)Oc3ccccc3O2)C1 (centres undefined)	5.7*	0	-15	7	1	7
O=C(COc1ccccc1)N1CCC(c2nnc(-c3ccco3)o2)CC1	1	0	17	-12	·	·
O=C(Cc1ccccc1Cl)Nc1nc2c(s1)CCCC2	2	0	17	2	·	·

Bioassay records deposited in PubChem by The Scripps Research Institute Molecular Screening Center.
